# Screening results from PubChem.
# IDE exosite FP: displaces the probe from the exo-site of human IDE | AID 1259349 | 6.3% of 17,000 active | z-score at 20 µM | purified IDE, FL-6b probe fluorescence polarization; stronger effect = lower value | P14735;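 active = z-score of -3 or lower, meaning strong loss of probe binding signal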;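 note: His-tagged human IDE residues 42-1019 made in E. coli with 30 nM FL-6b probe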
# Target sequence (P14735 42-1019 limits assumed): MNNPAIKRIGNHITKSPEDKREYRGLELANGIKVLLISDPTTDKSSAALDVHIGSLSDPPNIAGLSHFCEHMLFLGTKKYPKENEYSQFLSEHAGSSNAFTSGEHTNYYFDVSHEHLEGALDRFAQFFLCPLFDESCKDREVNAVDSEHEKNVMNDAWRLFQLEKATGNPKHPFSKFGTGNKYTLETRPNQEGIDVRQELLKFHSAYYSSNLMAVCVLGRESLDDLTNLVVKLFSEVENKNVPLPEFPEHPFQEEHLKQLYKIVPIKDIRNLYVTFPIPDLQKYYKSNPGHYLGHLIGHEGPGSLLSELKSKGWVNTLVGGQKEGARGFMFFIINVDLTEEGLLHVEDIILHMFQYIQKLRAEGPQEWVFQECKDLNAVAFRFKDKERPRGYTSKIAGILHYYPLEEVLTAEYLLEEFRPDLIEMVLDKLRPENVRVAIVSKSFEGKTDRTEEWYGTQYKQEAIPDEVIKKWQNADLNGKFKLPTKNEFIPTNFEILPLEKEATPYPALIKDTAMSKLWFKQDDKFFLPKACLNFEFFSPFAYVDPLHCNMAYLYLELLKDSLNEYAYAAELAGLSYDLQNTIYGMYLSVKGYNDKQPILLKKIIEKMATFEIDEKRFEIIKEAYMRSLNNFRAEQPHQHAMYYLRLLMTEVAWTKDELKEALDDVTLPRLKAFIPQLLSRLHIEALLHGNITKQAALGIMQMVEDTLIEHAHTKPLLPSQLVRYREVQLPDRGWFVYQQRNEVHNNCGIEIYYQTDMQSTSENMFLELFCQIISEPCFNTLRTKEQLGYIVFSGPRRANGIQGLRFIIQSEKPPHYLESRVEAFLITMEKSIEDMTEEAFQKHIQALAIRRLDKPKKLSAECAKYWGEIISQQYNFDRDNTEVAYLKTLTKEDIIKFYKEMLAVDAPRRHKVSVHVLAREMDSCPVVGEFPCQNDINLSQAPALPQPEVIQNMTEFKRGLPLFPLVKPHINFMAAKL
# Numbers without * were called inactive. This excerpt belongs to a sample that is enriched for hits.
SMILES,IDE exosite FP
O=C(Nc1cc(F)ccc1F)N1CCCCN2[C@H](CO)[C@@H](c3ccc(-c4ccccc4)cc3)[C@@H]2C1,3.16
CC(=O)NC[C@@H]1[C@@H](c2ccc(-c3cccnc3)cc2)[C@@H](CO)N1C(=O)C1CCC1,1.27
O=C(c1ccc(F)cc1)N1CC(=O)N2[C@@H](CO)[C@H](c3ccc(/C=C/c4ccccc4)cc3)[C@@H]2C1,-5.27*
N#C[C@@H]1[C@@H](c2ccccc2-c2ccccc2F)[C@H](CO)N1C(=O)C1CCC1,-1.42
COc1ccc2c3c(n(C)c2c1)[C@@H](CO)NCC31CCN(S(=O)(=O)c2cccc(C)c2)CC1,1.11
COCC#Cc1ccc([C@H]2[C@H]3CN(C(=O)COC)CCCCN3[C@H]2CO)cc1,2.44
C[C@@H]1CN([C@@H](C)CO)C(=O)c2ccccc2-c2ccccc2CO[C@@H]1CN(C)Cc1cccnc1,-0.684
CN1C(=O)c2cc(NS(C)(=O)=O)ccc2OC[C@@H]2O[C@H](CC(=O)NCc3ccccc3)CC[C@H]21,-1.12
CC(C)c1cn(CC[C@@H]2CC[C@@H](NS(=O)(=O)c3ccc(F)cc3)[C@@H](CO)O2)nn1,3.37
COc1ccc2c3c(n(C)c2c1)[C@@H](CO)N(Cc1cccnc1)CC31CN(C(=O)c2cccnc2)C1,-0.392
O=C(Cc1cccnc1)N1CC(=O)N2[C@H](CO)[C@@H](c3ccc(C#CC4CC4)cc3)[C@H]2C1,-0.0454
Cc1cccc(-c2ccc([C@@H]3[C@H](CO)N4CCCCN(S(=O)(=O)c5ccccc5F)C[C@@H]34)cc2)c1,-22.1*
Cc1ccccc1S(=O)(=O)N1CC(=O)N2[C@H](CO)[C@@H](c3ccc(C#CCC(C)C)cc3)[C@@H]2C1,1.43
O=C(C[C@H]1C=C[C@H](NC(=O)Cc2cccnc2)[C@@H](CO)O1)NCc1ccc2c(c1)OCO2,-0.524
O=C(c1ccccc1F)N1CC(=O)N2[C@H](CO)[C@H](c3ccc(C#Cc4ccccc4)cc3)[C@H]2C1,-2.37
CCCNC(=O)Nc1ccc2c(c1)OC[C@H](C)N(C(=O)C1CCOCC1)C[C@H](C)[C@H](OC)CN(C)C2=O,-1.58
O=C(CN1CCOCC1)N1CCCCN2[C@H](CO)[C@@H](c3ccc(C#Cc4ccccc4)cc3)[C@@H]2C1,-6.17*
O=C(NC1CCCC1)N1CCCCN2[C@@H](CO)[C@H](c3ccc(/C=C/c4ccccc4)cc3)[C@@H]2C1,-14.8*
CC(C)NC(=O)N1CCCCN2[C@H](C1)[C@H](c1ccc(C#Cc3ccccc3)cc1)[C@@H]2CO,-12.5*
Cc1ccccc1S(=O)(=O)N1CCCCN2[C@@H](CO)[C@@H](c3ccc(-c4cncnc4)cc3)[C@@H]2C1,-4.33*
CC(C)NC(=O)N1CCCCN2[C@H](CO)[C@H](c3ccc(Br)cc3)[C@H]2C1,2.41
COc1ccc2c3c(n(C)c2c1)[C@H](CO)N(C(=O)c1ccc(F)cc1)CC31CN(CC2CCOCC2)C1,0.233
COc1ccc2c3c(n(C)c2c1)[C@H](CO)N(Cc1ccccc1F)CC31CCN(C(=O)C2CCOCC2)CC1,-0.892
CCS(=O)(=O)N1CC2(CN(C)[C@H](CO)c3c2c2ccc(OC)cc2n3C)C1,0.861
CC(C)CC#Cc1ccc([C@@H]2[C@H]3CN(S(C)(=O)=O)CC(=O)N3[C@H]2CO)cc1,1.6
SMILES,IDE exosite FP
CCS(=O)(=O)N1CCCCN2[C@H](C1)[C@H](c1ccc(C#Cc3ccccn3)cc1)[C@@H]2CO,-0.605
C/C=C/c1ccc([C@H]2[C@@H](CO)N3C(=O)CN(C(=O)Nc4cccc(OC)c4)C[C@@H]23)cc1,-0.807
COc1ccc(C#Cc2ccc([C@H]3[C@H](CO)N4C(=O)CN(C(=O)c5ccccc5)C[C@@H]34)cc2)cc1,1.89
OC[C@@H]1[C@H](c2ccc(C#Cc3ccccc3F)cc2)[C@@H]2CN(Cc3cncnc3)CCCCN12,-3.51*
CCCC(=O)Nc1ccc2c(c1)C(=O)N(C)C[C@@H](OC)[C@H](C)CN(Cc1ccc(F)cc1)[C@H](C)CO2,0.239
O=S(=O)(c1ccccc1F)N1CCCCN2[C@@H](CO)[C@@H](c3ccc(-c4ccccc4)cc3)[C@@H]2C1,0.0138
COc1ccc(C#Cc2ccc([C@H]3[C@@H](CO)N4CCCCN(S(=O)(=O)c5ccccc5)C[C@H]34)cc2)cc1,-1.2
CN1c2ccc(-c3cccc(C#N)c3)cc2[C@@H]2[C@@H](CCN2C(=O)Cc2ccccn2)[C@@H]1CO,0.411
O=C(Nc1ccccc1)N1CCCCN2[C@@H](CO)[C@@H](c3ccc(C#Cc4ccccn4)cc3)[C@@H]2C1,-2.09
CC=Cc1ccc2n(c1=O)C[C@@H]1[C@@H](CO)[C@H](C(=O)N3CCc4ccccc4C3)[C@H]2N1Cc1cocn1 (mixture of isomers),-0.165
CO[C@@H](C(=O)N(C)C[C@H]1OCc2ccccc2-c2ccccc2C(=O)N([C@H](C)CO)C[C@@H]1C)c1ccccc1,0.11
CO[C@@H](C(=O)N(C)C[C@H]1OCc2ccccc2-c2ccccc2C(=O)N([C@@H](C)CO)C[C@@H]1C)c1ccccc1,-1.04
Cc1noc(C)c1NC(=O)N1C[C@@H](O)COC[C@@H]2O[C@@H](CC(=O)N3CCc4ccccc4C3)CC[C@H]21,1.51
COc1ccccc1CN1C[C@@H]2N[C@H](C1)C2c1ccc(-c2ccc(C#N)cc2)cc1 (stereo not given in full),-1.18
